Measurements taken from PubChem BioAssay AID431 (Sanford-Burnham Center for Chemical Genomics, 2006).
In all, about 63,000 compounds went through this assay and about 1,100 (1.7%) were called active.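 The calls were made as follows: active = compounds whose percent cytotoxicity in the single-dose primary screen, scaled between solvent and toxic-drug controls, exceeds 50; inactive = the rest.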 The list comes from a sample in which actives are over-represented; it also holds similar structures and randomly drawn compounds. Results with a measured potency or affinity are listed apart.

Experiment: viability loss of HPDE-C7K cells – cell-based, fluorescence, HTS, primary screen (AID 431);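 also: 0% = DMSO solvent wells and 100% = doxorubicin-treated wells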
Settings: HPDE-C7K KRASV12 cells, Alamar Blue viability, 48 h; at 10 µM; active compounds read high

Compound	cytotoxicity
CCCc1nc(SCC(=O)N2CCN(c3ccccc3)CC2)c2c(=O)n(C)c(=O)n(C)c2n1	0.7% (inactive)
Oc1ccccc1-c1nc(N2CCN(Cc3ccccc3)CC2)c2ccccc2n1	13% (inactive)
O=C(NCCCN1CCOCC1)c1ccc(CS(=O)(=O)c2cccc(C(F)(F)F)c2)o1	-4.8% (inactive)
Cc1nnc(SCC(=O)NCc2cccs2)n1-c1ccccc1	-5.1% (inactive)
CCOC(=O)Nc1sc(=S)n(C)c1C	-11.2% (inactive)
Cc1ccc(CNC(=O)CCS(=O)(=O)c2cccc3nonc23)cc1	-9.3% (inactive)
Cn1c(=O)c(=O)n(C)c2cc(S(=O)(=O)N3CCN(c4cccc(C(F)(F)F)c4)CC3)ccc21	80.1% (active)
COc1ccc(NC(=O)CC2C(=O)N(c3ccc(OC)cc3)C(=O)N2CCN2CCN(C)CC2)cc1 (configuration not stated)	-7.8% (inactive)
CCOC(=O)C1CCCN(c2nc3ccccc3nc2C(C#N)C(=O)OCC)C1 (configuration not stated)	12.9% (inactive)
c1ccc(-c2cc(-c3nn4c(-c5ccco5)nnc4s3)c3ccccc3n2)cc1	51.3% (active)
COc1ccc(Nc2nc(N3CCCC3)c3ccccc3n2)cc1	22.5% (inactive)
COc1cccc(C2C=C(c3ccc(Br)s3)Nc3ncnn32)c1OC (configuration not stated)	-7.6% (inactive)
C=CCn1c(=N)c(C(=O)OC)cc2c(=O)n3cccc(C)c3nc21	-26.9% (inactive)
CCOC(=O)N1CCC(NC(=O)c2csc3c2CCCC3)CC1	-1.5% (inactive)
Cc1c(C(=O)Nc2ccc(C(=O)O)cc2)cnn1C	7.2% (inactive)
N#Cc1ccsc1NC(=O)CSc1ncn[nH]1	-18.4% (inactive)
O=C(Cn1c(=O)sc2ccccc21)Nc1ccccc1C(=O)O	18.1% (inactive)
CCOC(=O)N1CCN(C(=O)c2ccc3c(c2)sc2nc(-c4ccccc4)cn23)CC1	6.1% (inactive)
C=CCn1c(C)cc(C(=O)CSc2nnc(Cc3ccccc3)o2)c1C	-7.3% (inactive)
CCOc1cc(N2CCOCC2)c(OCC)cc1NC1=NCCCCC1	-3.3% (inactive)
Cc1ccc2[nH]c3c(N4CCCCCC4)ncnc3c2c1	30.4% (inactive)
Clc1ccccc1CSc1ncccn1	-6% (inactive)
Clc1ccc(-n2cnnn2)cc1	-0.1% (inactive)
CCOc1ccccc1NC(=O)N1C2CCCC1CC(NC(=O)C1CC1)C2 (configuration not stated)	-3.2% (inactive)
O=c1oc(-c2cc3ccccc3o2)nc2sc3c(c12)CCCC3	57.9% (active)

Compound	cytotoxicity
O=C(Nc1nccs1)c1ccc(COc2ccccc2Br)o1	51% (active)
CC(=O)C(C(C)=O)c1c(Cl)c(O)c(O)c2c(C(=O)c3ccccc3)coc12	76.1% (active)
OC(CCN1CCCCC1)(c1ccccc1)C1CCCCC1 (configuration not stated)	14.3% (inactive)
CN(C(=O)c1ccc2c(=O)n3c(nc2c1)CCCCC3)c1ccccc1	-5.5% (inactive)
COc1ccccc1NS(=O)(=O)c1ccc(NC(C)=O)cc1	1.6% (inactive)
COc1ccc(C2NC(=O)c3n[nH]c(C)c32)c(OC)c1 (configuration not stated)	2.8% (inactive)
c1coc(CNc2ncnc3sc4c(c23)CCCCC4)c1	-13.4% (inactive)
O=S1(=O)C=C(Sc2nnc(-c3ccccc3)o2)c2ccccc21	26.2% (inactive)
CCCCc1c(C)nc(N)[nH]c1=O	1.6% (inactive)
COc1ccccc1-c1nnc(SCC(=O)Nc2c(Cl)cccc2Cl)o1	-1% (inactive)
Cc1cc(C(=O)CN2C(=O)NC(c3ccccc3)(c3ccccc3)C2=O)c(C)n1Cc1ccco1	3.5% (inactive)
CN(Cc1cc2ccccc2[nH]c1=O)S(=O)(=O)c1ccccc1	-6.2% (inactive)
Cc1ccccc1OCCCC(=O)Nc1ccc(N2CCOCC2)cc1	1.2% (inactive)
COCCN1Cc2c(sc(C)c2C)N(C(=O)c2ccccc2)C1	5.6% (inactive)
O=C(CCN1CCc2ccccc2C1)Nc1ccc2c(c1)OCO2	-0.3% (inactive)
COC(=O)c1ccc(C(=O)OC)c(NC(=O)Nc2ccc3c(c2)OCO3)c1	-0.1% (inactive)
COCCCNC(=O)CCn1c(=O)c2ccccc2n(CC(=O)Nc2ccccc2C)c1=O	1.7% (inactive)
Cc1cc(C)n(-c2nc3c(c(=O)[nH]c(=O)n3C)n2CCc2ccccc2)n1	11.3% (inactive)
COc1ccc(Cl)c(S(=O)(=O)N2CCCC2)c1	-3.5% (inactive)
Cc1cc(C)c2c(CC(=O)NCc3ccco3)coc2c1	5.6% (inactive)
COc1ccc(C)cc1NC(=O)c1nnn(Cc2cc(C)ccc2C)c1N	-4% (inactive)
Oc1ccccc1-c1cc(-c2ccccc2Cl)[nH]n1	15.9% (inactive)
O=C(CN1CCN(CCOCCO)CC1)N1c2ccccc2Sc2ccc(Cl)cc21	-26% (inactive)
CN1C(=O)c2ccccc2N(C)C1c1ccc2c(c1)OCO2 (configuration not stated)	6.7% (inactive)
CCOc1cc(N2CCOCC2)c(OCC)cc1NC(=O)Cc1ccc(OC)c(OC)c1	-1.4% (inactive)

Compound	cytotoxicity
CCOC(=O)N1CCN(C(=O)CCS(=O)(=O)c2ccc(Br)s2)CC1	-3.8% (inactive)
CC(C)(C)NS(=O)(=O)c1ccc2nc(NC(=O)Cc3cccs3)sc2c1	73.1% (active)
CCOc1ccc(C(=O)Nc2ccc3c(c2)OCO3)cc1OCC	-16.6% (inactive)
CC(C)(NO)/C(=N/O)c1ccc(Br)cc1	-3.6% (inactive)
Cc1cc(C)c2ccc(N)nc2c1O	121% (active)
O=C1CC(c2cccc(Cl)c2)Cc2nc(N3CCN(c4ccccc4)CC3)ncc21 (configuration not stated)	61.6% (active)
NC(=O)CSc1nc2ccccc2n1-c1ccccc1	8.7% (inactive)
Cn1c(SCc2nc3ccccc3[nH]2)nnc1-c1cccs1	-13.1% (inactive)
O=C(NCc1ccoc1)c1ccc(NC(=O)c2ccccc2Cl)cc1	-12.8% (inactive)
O=C1NCCN1C(=O)C12CC3CC(CC(C3)C1)C2	-2.7% (inactive)
CCC(C)(C)NC(=O)C(c1cccn1C)N(Cc1ccccc1)C(=O)Cn1nnc2ccccc21 (configuration not stated)	-4.3% (inactive)
O=C(c1ccc(COc2ccccc2Cl)o1)N1CCN(c2ccccc2)CC1	24% (inactive)
CC(O)C(O)C(O)C(O)C1NCCS1 (configuration not stated)	5.8% (inactive)
c1ccc(C2=Nn3c(nnc3-c3cc(-c4ccccc4)n[nH]3)SC2)cc1	-6.7% (inactive)
CCOc1ccc(-c2n[nH]c(C)c2-c2ccccc2OC)c(O)c1	-3.5% (inactive)
O=C1NCCCC2c3c(cc(Br)c(O)c3Br)OC12N1CCOCC1 (configuration not stated)	-3.5% (inactive)
CCN(CC)S(=O)(=O)c1ccc2oc(C(=O)N3CCCCCC3)c(C)c2c1	7.8% (inactive)
CCOC(=O)c1c(C)[nH]c(C(=O)OC/C(O)=C(\C#N)c2nc3ccccc3[nH]2)c1C	81.8% (active)
Cc1cc(N2CCN(C(=O)c3ccco3)CC2)n2nc(C)c(-c3ccc(Cl)cc3)c2n1	12.8% (inactive)
COc1cc2c(C#N)c(N3CCOCC3)nc(N)c2c(N)n1	46.6% (inactive)
CNCCCC12CCC(c3ccccc31)c1ccccc12	73.1% (active)
Cn1c(-c2cc(Br)ccc2O)n[nH]c1=S	0.6% (inactive)
O=c1[nH]c2ccccc2n1CCCN1CCN(C(c2ccccc2)c2ccccc2)CC1	31.4% (inactive)
CN1CCN(S(=O)(=O)c2ccc(NC(=O)c3cccs3)cc2)CC1	-16.7% (inactive)
CCCCN(Cc1ccccc1)c1ncnc2nc[nH]c12	6.8% (inactive)

Compound	cytotoxicity
CN1CCN(CCCNC(=O)c2cc3c(-c4ccc(Cl)cc4)nn(C)c3s2)CC1	3.3% (inactive)
O=C(NCC1CCCO1)c1cc(-c2ccncc2)nc2ccc(S(=O)(=O)N3CCOCC3)cc12 (configuration not stated)	-15.7% (inactive)
Nc1ccc2c(c1)-c1ccccc1S(=O)(=O)N2	16.8% (inactive)
Cc1ccc(-c2nc3ccccc3o2)cc1NC(=O)c1ccc2c(c1)OCO2	-8.2% (inactive)
O=S(=O)(Nc1nc2ccccc2nc1NCc1ccco1)c1ccc(Cl)cc1	20.9% (inactive)
COc1ccc(C(=O)n2c(-c3ccco3)nc3ccccc32)cc1	58.3% (active)
COc1ccc(CCCc2nnc(SCC(=O)Nc3nccs3)n2C)cc1C	-0.1% (inactive)
Cc1cc2n(n1)C(c1ccc(N(C)C)cc1)Nc1ccccc1-2 (configuration not stated)	23.5% (inactive)
Cc1nc(Sc2nnnn2-c2ccccc2)c(C#N)c(C)c1C	-8% (inactive)
O=C(COc1ccc2c(c1)OCO2)Nc1ccc2c(c1)oc1ccccc12	2.3% (inactive)
COc1ccc(-c2nnc(SCc3ccccc3)n2N)cc1	-12.1% (inactive)
C=CCn1c(SCC(=O)N2CCN(C(=O)c3ccco3)CC2)nc2sc(CC)cc2c1=O	-11.5% (inactive)
Cc1cccc(Cn2c(SCCN3CCCCC3)nc3c2c(=O)[nH]c(=O)n3C)c1	-3.8% (inactive)
COc1cc(C(=S)N2CCCCC2)ccc1OCC(=O)N1CCCC1	-1.9% (inactive)
Cc1c(NC(=O)COC(=O)c2cc3c4ccccc4n(C)c3s2)c(=O)n(-c2ccccc2)n1C	19.8% (inactive)
O=C(c1ccco1)N1CCN(c2nc(C(F)(F)F)nc3c2nnn3Cc2ccccc2)CC1	-16.9% (inactive)
CCC(c1nnnn1Cc1ccco1)N(Cc1ccccc1OC)Cc1cc2cc(C)ccc2[nH]c1=O (configuration not stated)	-7.4% (inactive)
O=C(NCCCN=C1NS(=O)(=O)c2ccccc21)c1ccc(S(=O)(=O)N2CCCCC2)cc1	-14.3% (inactive)
CCOc1cc(N2CCOCC2)c(OCC)cc1NC(=O)CN1CCc2ccccc2C1	9.3% (inactive)
CC(=O)O[C@]1(C(C)=O)CC[C@H]2[C@@H]3C[C@H](C)C4=CC(=O)CC[C@]4(C)[C@H]3CC[C@@]21C	3.4% (inactive)
Cc1onc(-c2ccccc2)c1C(=O)OCC(=O)Nc1ccc2c(c1)OCO2	1.3% (inactive)
Cc1cc(Nc2ccccc2C(=O)O)nc2nc3ccccc3c(=O)n12	-5.3% (inactive)
